# Measured values as given in PubChem BioAssay.
# “And” between values parts separate entries of the source, which are not always exact repeats. Identical values can stand only once. The source made the active and inactive calls.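 How the source made its calls, unless noted: active means z-score of at least 1.8 in each of two replicates, scored against plate mean and spread of sample wells; inactive means the rest.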
# Assay: ovarian cancer cell viability with rucaparib, profiling panel, oncology-focused library, rucaparib conditional (AID 1508598;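 active means normalized viability below 100% at a tested concentration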)
# Details: patient-derived ovarian cancer cells, CellTiter-Glo viability, 144 h; at 5 µM; OCI-P5x cells; without rucaparib; active compounds read low
row,Compound,viability
1,C[C@@H](N)C1CCC(C(=O)Nc2ccncc2)CC1 (stereo partly drawn),99.6% (active)
2,CC(C)c1onc(-c2c(Cl)cccc2Cl)c1COc1ccc(/C=C/c2cccc(C(=O)O)c2)c(Cl)c1,98.8% (active)
3,O=c1cc(N2CCOCC2)oc2c(-c3ccccc3)cccc12,93.7% (active)
4,Cc1ccc(S(=O)(=O)/C=C/C#N)cc1,2.37% (active)
5,C[C@H](NC(=O)Cc1cc(F)cc(F)c1)C(=O)N[C@H](C(=O)OC(C)(C)C)c1ccccc1,78.3% (active)
6,O=C(O)Cc1cccc(OCCCN(Cc2cccc(C(F)(F)F)c2Cl)CC(c2ccccc2)c2ccccc2)c1,87.5% (active)

# Assay: viability rescue of complex I mutant cybrids, primary screen, cell-based, galactose medium, ATP luminescence (AID 1645843);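 further: positive z means more ATP and so rescue of galactose-driven cybrid death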
# Details: complex I mutant cybrid cells, 72 h, active compounds read high
row,Compound,z-score
1,O=C(/C=C/c1c(C(=O)O)[nH]c2cc(Cl)cc(Cl)c12)Nc1ccccc1,4.95 (active)
2,C[C@H](NC(=O)c1sccc1OCc1ccc(Cl)cc1)c1ccccc1,-1.04 (inactive)
3,CNC(=O)[C@H]1O[C@@H](n2cnc3c(NCc4cccc(I)c4)nc(Cl)nc32)[C@H](O)[C@@H]1O,-0.4 (inactive)
4,COc1cc(SC)ccc1C(=O)N1CCC(Cc2ccccc2)CC1,-0.91 (inactive) and -0.635 (inactive)
5,N#C/C(=C(/N)Sc1ccc(N)cc1)c1ccccc1C(F)(F)F,-0.775 (inactive)
6,COc1ccc(-c2oc3cc(OC)ccc3c2C(=O)c2ccc(C#N)cc2)cc1,0.755 (inactive)
7,Oc1cc(O)cc(/C=C/c2ccc(O)c(O)c2)c1,-1.24 (inactive) and -0.7 (inactive)
8,O=Nc1c(-c2c(O)[nH]c3ccccc23)[nH]c2ccccc12,-1.48 (inactive) and -0.805 (inactive)
9,CN(CCOc1ccc(-c2ccc3c(c2)OCO3)cc1C(C)(C)C)CC(=O)O,-0.035 (inactive)
10,N#CC(=C(/N)Sc1ccccc1N)/C(C#N)=C(\N)Sc1ccccc1N,-0.875 (inactive)
11,FC(F)(F)c1ccc(/C=C/c2nc(COc3ccc(CCCCn4ccnn4)cc3)co2)cc1,-0.935 (inactive)
12,C=CCc1cccc(/C=N/NC(=O)CN2CCN(Cc3ccccc3)CC2)c1O,-1.15 (inactive) and -0.59 (inactive)
13,C[C@@H](N)C1CCC(C(=O)Nc2ccncc2)CC1 (stereo partly drawn),-0.445 (inactive)
14,Cc1cccc(C#Cc2ccccc2)n1,1.15 (inactive) and 1.02 (inactive)
15,Nc1nccc(-c2ccc3noc(-c4ccc(Cl)cc4)c3c2)n1,-0.05 (inactive)
16,Nc1ncnc2c1ncn2[C@@H]1O[C@H](CO)C[C@H]1O,-0.55 (inactive)

row,Compound,z-score
1,NC(=O)c1ccc(-c2nc(-c3ccc4c(c3)OCCO4)c(-c3ccccn3)[nH]2)cc1,-0.34 (inactive)
2,CC(C)N(CCC(=O)c1ccc2ccccc2c1)Cc1ccccc1,-1.29 (inactive) and -0.82 (inactive)
3,COc1ccc(Nc2nccc(NCCO)n2)cc1,-0.315 (inactive)
4,CC(C)(C)/[N+]([O-])=C/c1ccc(S(=O)(=O)O)cc1S(=O)(=O)O,2.67 (inactive)
5,CC(C)c1onc(-c2c(Cl)cccc2Cl)c1COc1ccc(/C=C/c2cccc(C(=O)O)c2)c(Cl)c1,-0.665 (inactive)
6,COc1cc2c(cc1O)CC[C@@H]1[C@@H]2CC[C@]2(C)[C@@H](O)CC[C@@H]12,0.06 (inactive) and 0.18 (inactive)
7,Cc1ccccc1C(=O)c1ccc(Nc2ccc(Br)cc2N)cc1Cl,-0.695 (inactive)
8,N#C/C(=C\c1ccc(O)c(O)c1)C(=O)NCc1ccccc1,-0.425 (inactive)
9,CCOC(=O)C(C)Oc1cccc2c(=O)n(CC(=O)Nc3ccc4c(c3)OCCO4)ccc12 (stereo not drawn),0.675 (inactive) and 0.45 (inactive)
10,CC(C)C[C@@H](C(=O)N[C@H](C(=O)OC1CCCC1)c1ccccc1)[C@H](O)C(=O)NO,0.875 (inactive)
11,O=c1ncccn1[C@@H]1O[C@H](CO)[C@@H](O)[C@H]1O,-0.025 (inactive)
12,Clc1ccc(-c2nc3sccn3c2/C=N/OCc2ccc(Cl)c(Cl)c2)cc1,0.06 (inactive)
13,O=c1cc(N2CCOCC2)oc2c(-c3ccccc3)cccc12,5.55 (active) and 5.94 (active)
14,O=S(=O)(NCCNC/C=C/c1ccc(Br)cc1)c1cccc2cnccc12,-0.61 (inactive)
15,Oc1ccc(Nc2nc(-c3ccc(Cl)cc3)cs2)cc1,-0.695 (inactive)
16,CCCC[C@@H](C=O)NC(=O)[C@H](CC(C)C)NC(=O)OCc1ccccc1,2.31 (inactive)
